Experimental data from ChEMBL document CHEMBL4513141, “CO-ADD screening of NIH (USA) - Clinical Collection” (2021).
Entries with a potency or affinity are not part of this list.

Columns and labels:
Staphylococcus aureus = conditions: Concentration 20 uM; ASSAY_TEST Inhibition of Bacterial Growth; detection method Absorption (OD600); MEDIA CAMHB; plate type 384well; NBS; CORNING #3640; time 18 hr
Escherichia coli = conditions: Concentration 20 uM; ASSAY_TEST Inhibition of Bacterial Growth; detection method Absorption (OD600); MEDIA CAMHB; plate type 384well; NBS; CORNING #3640; time 18 hr

Question: What does the source list for CCC(=O)O[C@]1(C(=O)CCl)[C@@H](C)C[C@H]2[C@@H]3CCC4=CC(=O)C=C[C@]4(C)[C@@]3(F)[C@@H](O)C[C@@]21C [CLOBETASOL PROPIONATE]?
Answer: Inhibition (Staphylococcus aureus): -12.08%; Inhibition (Escherichia coli): -1.37%

Question: With Cc1cc2c(s1)Nc1ccccc1N=C2N1CCN(C)CC1 [OLANZAPINE] as the compound, how does the Inhibition (Staphylococcus aureus) read?
Answer: The Inhibition was 9.67%.

Question: What about the Inhibition (Escherichia coli) of the same compound?
Answer: The Inhibition was 0.45%.

Question: Which Inhibition (Staphylococcus aureus) does the source give for COCC1=C(C(=O)OC(C)OC(=O)OC(C)C)N2C(=O)[C@@H](NC(=O)/C(=N\OC)c3csc(N)n3)[C@H]2SC1 (some centres not stated) [CEFPODOXIME PROXETIL] here?
Answer: The Inhibition was -13.09%.

Question: What about the Inhibition (Escherichia coli) of the same compound?
Answer: Its Inhibition is 5.31%.

Question: How did the Inhibition (Staphylococcus aureus) turn out when Cl.O[C@@H](c1cc(C(F)(F)F)nc2c(C(F)(F)F)cccc12)[C@H]1CCCCN1 was run?
Answer: The Inhibition was 36.85%.

Question: And the Inhibition (Escherichia coli)?
Answer: The Inhibition was 7.08%.

Question: How did the Inhibition (Staphylococcus aureus) turn out when NS(=O)(=O)Cc1noc2ccccc12 [ZONISAMIDE] was run?
Answer: The Inhibition was 1.04%.

Question: What about the Inhibition (Escherichia coli) of the same compound?
Answer: The Inhibition was 0.42%.

Question: What does the source list for C[C@]12CCC(=O)C=C1CC[C@@H]1[C@@H]2C(=O)C[C@@]2(C)[C@H]1CC[C@]2(O)C(=O)CO [CORTISONE]?
Answer: Inhibition (Staphylococcus aureus): 18.73%; Inhibition (Escherichia coli): 3.83%

Question: What does the source list for Cl.Nc1nc2ccc(OC(F)(F)F)cc2s1?
Answer: Inhibition (Staphylococcus aureus): 13.98%; Inhibition (Escherichia coli): 2.43%

Question: Which results are given for CC(=O)OCC(=O)[C@@]1(O)CC[C@H]2[C@@H]3CCC4=CC(=O)C=C[C@]4(C)[C@H]3[C@@H](O)C[C@@]21C [PREDNISOLONE ACETATE]?
Answer: Inhibition (Staphylococcus aureus): 11.59%; Inhibition (Escherichia coli): 1.81%

Question: COc1ccc(Cl)cc1C(=O)NCCc1ccc(S(=O)(=O)NC(=O)NC2CCCCC2)cc1 [GLYBURIDE] was tested. Which Inhibition (Staphylococcus aureus) did it give?
Answer: The Inhibition was -3.01%.

Question: What about the Inhibition (Escherichia coli) of the same compound?
Answer: Its Inhibition is -12.57%.

Question: How did the Inhibition (Staphylococcus aureus) turn out when OCCN1CCN(CCCN2c3ccccc3Sc3ccc(Cl)cc32)CC1 [PERPHENAZINE] was run?
Answer: The Inhibition was 23.21%.

Question: And the Inhibition (Escherichia coli)?
Answer: The Inhibition was 4.38%.

Question: How did the Inhibition (Staphylococcus aureus) turn out when CC1=C(/C=C/C(C)=C/C=C/C(C)=C/C(=O)O)C(C)(C)CCC1 [TRETINOIN] was run?
Answer: The Inhibition was 13.92%.

Question: And the Inhibition (Escherichia coli)?
Answer: Its Inhibition is 7.4%.

Question: COc1ccccc1OCC(O)CN1CCN(CC(=O)Nc2c(C)cccc2C)CC1.Cl.Cl (configuration not stated) [RANOLAZINE HYDROCHLORIDE] was tested. Which Inhibition (Staphylococcus aureus) did it give?
Answer: Its Inhibition is 15.16%.

Question: And the Inhibition (Escherichia coli)?
Answer: Its Inhibition is -4.15%.

Question: Which results are given for COC(=O)C1=C(C)NC(C)=C(C(=O)OCC(C)C)C1c1ccccc1[N+](=O)[O-] (configuration not stated) [NISOLDIPINE]?
Answer: Inhibition (Staphylococcus aureus): 10.19%; Inhibition (Escherichia coli): 14.24%

Question: For CCCC1O[C@@H]2C[C@H]3[C@@H]4CCC5=CC(=O)C=C[C@]5(C)[C@H]4[C@@H](O)C[C@]3(C)[C@]2(C(=O)CO)O1 (some centres not stated) [BUDESONIDE], which Inhibition (Staphylococcus aureus) is on record?
Answer: Its Inhibition is 6.99%.

Question: What about the Inhibition (Escherichia coli) of the same compound?
Answer: The Inhibition was -1.42%.

Question: What does the source list for O=c1c(O[C@@H]2O[C@H](CO)[C@H](O)[C@H](O)[C@H]2O)c(-c2ccc(O)c(O)c2)oc2cc(O)cc(O)c12 [HYPEROSIDE]?
Answer: Inhibition (Staphylococcus aureus): 7.34%; Inhibition (Escherichia coli): 3.89%

Question: How did the Inhibition (Staphylococcus aureus) turn out when CN1CCc2cc(Cl)c(O)cc2[C@@H](c2ccccc2)C1.Cl was run?
Answer: Its Inhibition is 10.41%.

Question: And the Inhibition (Escherichia coli)?
Answer: The Inhibition was 0.35%.

Question: For CCCN1CCCC[C@H]1C(=O)Nc1c(C)cccc1C.Cl [ROPIVACAINE HYDROCHLORIDE], which Inhibition (Staphylococcus aureus) is on record?
Answer: Its Inhibition is 13.36%.

Question: And the Inhibition (Escherichia coli)?
Answer: Its Inhibition is 1.04%.

Question: How did the Inhibition (Staphylococcus aureus) turn out when CCCNC(C)C(=O)Nc1ccccc1C.Cl (configuration not stated) [PRILOCAINE HYDROCHLORIDE] was run?
Answer: Its Inhibition is 16.77%.

Question: And the Inhibition (Escherichia coli)?
Answer: The Inhibition was 4.99%.

Question: Nc1nc2c(ncn2COCCO)c(=O)[nH]1 [ACYCLOVIR] was tested. Which Inhibition (Staphylococcus aureus) did it give?
Answer: The Inhibition was -22.02%.

Question: And the Inhibition (Escherichia coli)?
Answer: Its Inhibition is 4.79%.

Question: Sc1ncnc2nc[nH]c12 [MERCAPTOPURINE ANHYDROUS] was tested. Which Inhibition (Staphylococcus aureus) did it give?
Answer: Its Inhibition is 22.75%.

Question: And the Inhibition (Escherichia coli)?
Answer: Its Inhibition is 6.85%.

Question: With CC(=O)O[C@]1(C(C)=O)CC[C@H]2[C@@H]3C=C(C)C4=CC(=O)CC[C@]4(C)[C@H]3CC[C@@]21C [MEGESTROL ACETATE] as the compound, how does the Inhibition (Staphylococcus aureus) read?
Answer: The Inhibition was 14.19%.

Question: What about the Inhibition (Escherichia coli) of the same compound?
Answer: The Inhibition was 0.92%.

Question: With CNC(=C[N+](=O)[O-])NCCSCc1csc(CN(C)C)n1 [NIZATIDINE] as the compound, how does the Inhibition (Staphylococcus aureus) read?
Answer: The Inhibition was 11.02%.

Question: And the Inhibition (Escherichia coli)?
Answer: Its Inhibition is 4.27%.

Question: CC1(C)C[C@@H]1C(=O)N/C(=C\CCCCSC[C@H](N)C(=O)O)C(=O)[O-].[Na+] [CILASTATIN SODIUM] was tested. Which Inhibition (Staphylococcus aureus) did it give?
Answer: The Inhibition was -4.51%.

Question: And the Inhibition (Escherichia coli)?
Answer: Its Inhibition is -0.62%.

Question: CC1(C)S[C@@H]2[C@H](/N=C/N3CCCCCC3)C(=O)N2[C@H]1C(=O)O [AMDINOCILLIN] was tested. Which Inhibition (Staphylococcus aureus) did it give?
Answer: Its Inhibition is 10.96%.

Question: What about the Inhibition (Escherichia coli) of the same compound?
Answer: Its Inhibition is 1.83%.

Question: For C=C[C@H]1CN2CC[C@H]1C[C@@H]2[C@@H](O)c1ccnc2ccc(OC)cc12 [QUINIDINE], which Inhibition (Staphylococcus aureus) is on record?
Answer: The Inhibition was 10.07%.

Question: What about the Inhibition (Escherichia coli) of the same compound?
Answer: The Inhibition was -1.55%.

Question: For Cl.NC[C@H]1CC[C@H](C(=O)Oc2ccc(CCC(=O)O)cc2)CC1 [CETRAXATE HYDROCHLORIDE], which Inhibition (Staphylococcus aureus) is on record?
Answer: Its Inhibition is 14.3%.

Question: What about the Inhibition (Escherichia coli) of the same compound?
Answer: Its Inhibition is -0.51%.
